Reference: the supplement of paper PMC10849652
Of roughly 7,900 targets only a part is listed; those with a hit were picked by preference. About 0.6% of all pairs of compound and target were hits. A number with no mark means an inactive call.

What was measured:
Test in all cases: log2 fold change, soluble protein after heating vs DMSO (PISA); higher = thermal stabilisation; K562 cells, 10 uM, 30 min; active = over 0.2 and 3.5 SD of the protein, either way, in both replicates (recomputed)
[1] = compound: CC1=C(C=C(C=C1)NC(=O)C2=CC(=CC=C2)C(C)(C)C#N)NC3=CC4=C(C=C3)N=CN(C4=O)C
In short: (§1)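 Soluble protein was defined as the supernatant after 21,000xg for 90 min. It came from K562 cells at 2×10^6 cells/mL given 10 μM compound for 30 min, heated in aliquots for 3 min across 48°C-58°C, pooled, and extracted in PBS with 0.5% NP-40 at 4°C, and was quantified by TMTpro 16plex LC-MS/MS with equalised channel sums. Thermal stability against control samples, from duplicates, is reported as log2 fold change.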

[2] = compound: CC1=CC=C(C=C1)SC2=C3C=C(SC3=CN=C2)C(=O)N
In short: as §1

[3] = compound: CC1=NC(=CC=C1)C2=C(N=C(N2)C(C)(C)C)C3=CC4=NC=CN=C4C=C3
In short: as §1

[4] = compound: CCCS(=O)(=O)Nc1ccc(F)c(C(=O)c2c[nH]c3ncc(-c4ccc(Cl)cc4)cc23)c1F [vemurafenib]
In short: as §1

[5] = compound: CCCS(=O)(=O)Nc1ccc(F)c(C(=O)c2c[nH]c3ncc(Cl)cc23)c1F
In short: as §1

[6] = compound: CCCc1cc(C)[nH]c(=O)c1CNC(=O)c1cc(-c2ccnc(N3CCN(C)CC3)c2)cc2c1cnn2C(C)C
In short: as §1

[7] = compound: CCN(CCCOc1ccc2c(Nc3cc(CC(=O)Nc4cccc(F)c4)[nH]n3)ncnc2c1)CCOP(=O)(O)O [barasertib]
In short: as §1

[8] = compound: CC1=C(C=C(C=C1)NC(=O)C2=CC(=CC=C2)N(C)C)NC(=O)C3=CC=C(C=C3)O
In short: as §1

[9] = compound: CCCCN(Cc1ccc(C(=O)NO)cc1)C(=O)Nc1ccccc1 [Nexturastat A]
In short: as §1

[10] = compound: CCN(CC)Cc1ccc2cc(COC(=O)Nc3ccc(C(=O)NO)cc3)ccc2c1 [givinostat]
In short: as §1

UniProt Q9H257, sequence (Q9H257 whole entry, looked up): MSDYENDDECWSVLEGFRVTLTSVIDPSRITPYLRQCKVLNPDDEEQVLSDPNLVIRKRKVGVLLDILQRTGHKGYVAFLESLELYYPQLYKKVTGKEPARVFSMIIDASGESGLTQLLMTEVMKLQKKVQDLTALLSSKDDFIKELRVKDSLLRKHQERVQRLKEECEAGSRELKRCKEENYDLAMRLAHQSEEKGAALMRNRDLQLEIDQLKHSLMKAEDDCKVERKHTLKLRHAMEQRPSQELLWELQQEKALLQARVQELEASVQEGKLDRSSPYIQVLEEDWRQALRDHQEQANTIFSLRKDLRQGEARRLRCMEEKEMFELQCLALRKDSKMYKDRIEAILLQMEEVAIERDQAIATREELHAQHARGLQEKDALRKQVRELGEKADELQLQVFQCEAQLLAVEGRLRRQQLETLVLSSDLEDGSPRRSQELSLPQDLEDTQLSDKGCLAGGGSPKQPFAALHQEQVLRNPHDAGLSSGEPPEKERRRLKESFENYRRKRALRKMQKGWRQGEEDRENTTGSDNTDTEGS
UniProt Q15417, sequence (Q15417 whole entry, looked up): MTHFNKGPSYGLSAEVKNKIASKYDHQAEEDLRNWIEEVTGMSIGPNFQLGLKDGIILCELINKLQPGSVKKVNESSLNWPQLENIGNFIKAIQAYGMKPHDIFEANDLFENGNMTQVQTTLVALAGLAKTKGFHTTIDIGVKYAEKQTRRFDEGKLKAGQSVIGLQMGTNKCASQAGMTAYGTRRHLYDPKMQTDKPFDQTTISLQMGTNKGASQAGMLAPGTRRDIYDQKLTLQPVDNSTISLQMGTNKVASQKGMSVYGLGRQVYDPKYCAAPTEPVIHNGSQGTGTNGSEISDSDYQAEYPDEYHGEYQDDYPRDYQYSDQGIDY
UniProt P51911, sequence (P51911 whole entry, looked up): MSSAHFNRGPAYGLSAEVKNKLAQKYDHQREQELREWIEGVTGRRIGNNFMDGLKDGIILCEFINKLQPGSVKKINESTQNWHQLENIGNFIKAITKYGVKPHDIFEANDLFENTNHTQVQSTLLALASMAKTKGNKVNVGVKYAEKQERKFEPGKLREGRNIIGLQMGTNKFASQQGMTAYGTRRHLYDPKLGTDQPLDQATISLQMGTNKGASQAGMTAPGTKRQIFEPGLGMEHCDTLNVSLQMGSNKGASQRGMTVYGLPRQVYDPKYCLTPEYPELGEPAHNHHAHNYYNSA
UniProt P51636, sequence (P51636 whole entry, looked up): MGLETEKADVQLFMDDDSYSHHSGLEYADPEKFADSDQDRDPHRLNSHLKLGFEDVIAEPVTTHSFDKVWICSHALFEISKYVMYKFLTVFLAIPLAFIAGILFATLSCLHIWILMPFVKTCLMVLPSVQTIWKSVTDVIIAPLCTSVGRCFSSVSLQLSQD
UniProt Q9UJA2, sequence (Q9UJA2 whole entry, looked up): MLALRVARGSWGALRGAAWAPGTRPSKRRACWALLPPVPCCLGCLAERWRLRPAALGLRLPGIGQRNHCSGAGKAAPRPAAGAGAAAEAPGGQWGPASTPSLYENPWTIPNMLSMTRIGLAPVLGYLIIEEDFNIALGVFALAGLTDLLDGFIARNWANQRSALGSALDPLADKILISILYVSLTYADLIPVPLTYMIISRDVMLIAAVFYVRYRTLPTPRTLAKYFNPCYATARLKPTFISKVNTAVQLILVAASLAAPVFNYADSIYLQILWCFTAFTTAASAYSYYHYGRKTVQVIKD
UniProt P48729, sequence (P48729 whole entry, looked up): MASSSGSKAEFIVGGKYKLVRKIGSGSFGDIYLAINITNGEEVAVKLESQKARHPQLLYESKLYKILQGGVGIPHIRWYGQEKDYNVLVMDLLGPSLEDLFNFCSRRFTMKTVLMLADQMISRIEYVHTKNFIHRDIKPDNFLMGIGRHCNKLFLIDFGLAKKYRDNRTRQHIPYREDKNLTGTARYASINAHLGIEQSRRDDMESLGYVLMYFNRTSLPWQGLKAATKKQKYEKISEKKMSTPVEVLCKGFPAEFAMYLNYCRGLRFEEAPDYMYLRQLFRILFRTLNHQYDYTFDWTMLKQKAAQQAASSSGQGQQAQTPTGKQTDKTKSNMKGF
UniProt Q8N4S0, sequence (Q8N4S0 whole entry, looked up): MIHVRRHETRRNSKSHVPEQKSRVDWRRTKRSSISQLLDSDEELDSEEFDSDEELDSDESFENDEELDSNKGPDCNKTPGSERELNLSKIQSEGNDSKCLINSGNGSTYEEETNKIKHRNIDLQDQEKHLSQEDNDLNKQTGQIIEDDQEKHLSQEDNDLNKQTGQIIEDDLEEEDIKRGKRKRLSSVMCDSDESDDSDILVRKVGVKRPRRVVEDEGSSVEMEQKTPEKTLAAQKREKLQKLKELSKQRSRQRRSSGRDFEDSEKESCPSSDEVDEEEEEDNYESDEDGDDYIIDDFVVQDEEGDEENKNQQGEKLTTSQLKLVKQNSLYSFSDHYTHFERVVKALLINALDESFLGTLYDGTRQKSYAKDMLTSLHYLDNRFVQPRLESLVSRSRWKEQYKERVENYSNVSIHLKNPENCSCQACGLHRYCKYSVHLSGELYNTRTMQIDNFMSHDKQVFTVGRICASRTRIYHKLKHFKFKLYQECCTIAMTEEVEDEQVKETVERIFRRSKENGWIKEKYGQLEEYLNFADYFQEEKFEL
UniProt O75956, sequence (O75956 whole entry, looked up): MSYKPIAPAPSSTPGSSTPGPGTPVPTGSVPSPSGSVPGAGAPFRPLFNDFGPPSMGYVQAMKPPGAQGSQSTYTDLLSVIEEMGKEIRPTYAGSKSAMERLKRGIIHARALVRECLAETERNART
UniProt Q96GV9, sequence (Q96GV9 whole entry, looked up): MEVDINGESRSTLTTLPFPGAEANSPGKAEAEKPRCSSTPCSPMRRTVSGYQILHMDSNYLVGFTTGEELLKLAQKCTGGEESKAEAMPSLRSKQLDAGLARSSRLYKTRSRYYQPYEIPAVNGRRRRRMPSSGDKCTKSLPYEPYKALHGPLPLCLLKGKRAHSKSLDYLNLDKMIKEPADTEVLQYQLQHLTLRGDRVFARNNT
UniProt Q9UHN6, sequence (Q9UHN6 whole entry, looked up): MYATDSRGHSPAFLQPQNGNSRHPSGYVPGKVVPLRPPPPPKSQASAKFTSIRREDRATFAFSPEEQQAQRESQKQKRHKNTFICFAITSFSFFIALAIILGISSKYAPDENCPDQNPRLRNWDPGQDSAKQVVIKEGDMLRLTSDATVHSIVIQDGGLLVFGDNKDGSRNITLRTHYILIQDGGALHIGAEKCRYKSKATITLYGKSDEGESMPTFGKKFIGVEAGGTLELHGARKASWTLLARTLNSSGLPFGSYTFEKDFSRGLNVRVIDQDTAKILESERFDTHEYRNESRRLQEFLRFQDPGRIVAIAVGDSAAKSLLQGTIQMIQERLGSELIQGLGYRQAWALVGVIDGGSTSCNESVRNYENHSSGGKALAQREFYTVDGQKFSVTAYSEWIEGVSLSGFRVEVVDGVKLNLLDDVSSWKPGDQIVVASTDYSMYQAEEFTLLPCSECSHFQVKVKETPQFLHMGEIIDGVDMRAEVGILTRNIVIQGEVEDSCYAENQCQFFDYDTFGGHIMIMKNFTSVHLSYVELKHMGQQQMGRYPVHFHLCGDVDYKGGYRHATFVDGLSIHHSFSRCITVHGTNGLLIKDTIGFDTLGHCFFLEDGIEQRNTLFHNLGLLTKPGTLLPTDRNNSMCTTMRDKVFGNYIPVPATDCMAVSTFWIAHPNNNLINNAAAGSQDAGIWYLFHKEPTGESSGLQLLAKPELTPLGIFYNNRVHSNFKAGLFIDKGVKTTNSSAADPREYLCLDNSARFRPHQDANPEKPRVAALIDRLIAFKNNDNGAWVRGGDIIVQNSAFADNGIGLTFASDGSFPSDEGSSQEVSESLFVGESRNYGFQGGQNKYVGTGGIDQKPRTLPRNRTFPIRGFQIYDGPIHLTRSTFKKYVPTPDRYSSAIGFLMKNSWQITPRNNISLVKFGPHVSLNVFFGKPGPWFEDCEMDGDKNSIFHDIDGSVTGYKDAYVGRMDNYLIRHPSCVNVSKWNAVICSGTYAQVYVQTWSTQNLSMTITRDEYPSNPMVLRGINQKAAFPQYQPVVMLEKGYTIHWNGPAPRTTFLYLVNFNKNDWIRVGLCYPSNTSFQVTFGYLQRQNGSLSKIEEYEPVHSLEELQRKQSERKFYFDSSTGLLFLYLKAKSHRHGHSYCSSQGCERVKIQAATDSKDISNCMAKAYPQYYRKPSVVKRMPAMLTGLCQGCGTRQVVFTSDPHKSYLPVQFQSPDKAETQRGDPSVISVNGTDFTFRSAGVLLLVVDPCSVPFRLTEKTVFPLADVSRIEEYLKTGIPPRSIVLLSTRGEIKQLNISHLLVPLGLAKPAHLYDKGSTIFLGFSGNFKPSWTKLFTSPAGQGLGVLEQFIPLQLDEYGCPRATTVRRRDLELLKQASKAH
UniProt Q96F85, sequence (Q96F85 whole entry, looked up): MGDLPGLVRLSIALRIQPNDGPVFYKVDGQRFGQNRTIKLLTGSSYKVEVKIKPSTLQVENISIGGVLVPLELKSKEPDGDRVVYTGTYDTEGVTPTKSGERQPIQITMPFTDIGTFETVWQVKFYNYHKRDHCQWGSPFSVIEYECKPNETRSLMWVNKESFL
UniProt P33552, sequence (P33552 whole entry, looked up): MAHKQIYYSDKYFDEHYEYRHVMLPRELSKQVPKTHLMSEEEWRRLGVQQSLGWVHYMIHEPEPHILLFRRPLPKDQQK
UniProt Q9UIB8, sequence (Q9UIB8 whole entry, looked up): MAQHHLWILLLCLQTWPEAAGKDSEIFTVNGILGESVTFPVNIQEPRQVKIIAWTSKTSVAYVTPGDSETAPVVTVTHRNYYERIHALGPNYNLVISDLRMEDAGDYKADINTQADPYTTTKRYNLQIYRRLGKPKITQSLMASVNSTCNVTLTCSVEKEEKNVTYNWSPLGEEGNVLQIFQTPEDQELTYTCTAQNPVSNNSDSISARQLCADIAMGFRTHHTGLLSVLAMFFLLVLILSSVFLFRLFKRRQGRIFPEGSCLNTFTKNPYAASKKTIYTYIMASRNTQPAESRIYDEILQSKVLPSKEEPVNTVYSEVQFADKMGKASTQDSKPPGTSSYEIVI
UniProt A8MTT3, sequence (A8MTT3 whole entry, looked up): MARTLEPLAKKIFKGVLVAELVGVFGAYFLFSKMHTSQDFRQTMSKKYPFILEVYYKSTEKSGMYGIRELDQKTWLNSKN

For CEP128 (UniProt Q6ZU80), which log2 fold change [1] is on record?
The log2 fold change was -0.043.

What about the log2 fold change [2] of the same target?
The log2 fold change was 0.006.

And the log2 fold change [3]?
The log2 fold change was -0.188.

And the log2 fold change [4]?
The log2 fold change was -0.1.

What about the log2 fold change [5] of the same target?
Its log2 fold change is -0.118.

What about the log2 fold change [6] of the same target?
Its log2 fold change is -0.422.

What about the log2 fold change [7] of the same target?
Its log2 fold change is 0.098.

For CNRIP1 (UniProt Q96F85), which log2 fold change [8] is on record?
The log2 fold change was 0.073.

And the log2 fold change [2]?
The log2 fold change was 0.023.

And the log2 fold change [9]?
Its log2 fold change is -0.206.

And the log2 fold change [5]?
Its log2 fold change is -0.075.

What about the log2 fold change [6] of the same target?
Its log2 fold change is -0.087.

What about the log2 fold change [10] of the same target?
The log2 fold change was 0.106.

Which log2 fold change [2] does the source give for CKS2 (UniProt P33552) here?
Its log2 fold change is -0.031.

And the log2 fold change [5]?
Its log2 fold change is 0.039.

And the log2 fold change [6]?
The log2 fold change was -0.077.

What about the log2 fold change [7] of the same target?
Its log2 fold change is 0.045.

Which results are given for CARD9 (UniProt Q9H257)?
log2 fold change [8]: -0.15; log2 fold change [3]: 0.052; log2 fold change [10]: -0.106

For CDK2AP2 (UniProt O75956), which log2 fold change [8] is on record?
Its log2 fold change is -0.14.

What about the log2 fold change [3] of the same target?
The log2 fold change was 0.021.

And the log2 fold change [9]?
The log2 fold change was 0.022.

And the log2 fold change [6]?
The log2 fold change was -0.065.

What about the log2 fold change [10] of the same target?
Its log2 fold change is -0.154.

And the log2 fold change [7]?
The log2 fold change was -0.029.

How did the log2 fold change [1] turn out when COMMD3-BMI1 (UniProt R4GMX3) was run?
The log2 fold change was -0.002.

And the log2 fold change [2]?
The log2 fold change was -0.126.

What about the log2 fold change [9] of the same target?
The log2 fold change was 0.03.

What about the log2 fold change [5] of the same target?
The log2 fold change was -0.426 (active).

For CNN1 (UniProt P51911), which log2 fold change [1] is on record?
Its log2 fold change is -0.068.

And the log2 fold change [2]?
Its log2 fold change is -0.1.

And the log2 fold change [9]?
Its log2 fold change is -0.029.

And the log2 fold change [4]?
The log2 fold change was 0.056.

And the log2 fold change [5]?
The log2 fold change was -0.042.

And the log2 fold change [6]?
The log2 fold change was -0.012.

What does the source list for CRMP1 isoform 2 (UniProt Q14194)?
log2 fold change [1]: 0.089; log2 fold change [4]: -0.026; log2 fold change [10]: -0.19; log2 fold change [7]: 0.035

CASK (UniProt O14936) was tested. Which log2 fold change [3] did it give?
Its log2 fold change is -0.091.

And the log2 fold change [10]?
Its log2 fold change is -0.06.

Which log2 fold change [10] does the source give for CPNE5 (UniProt Q9HCH3) here?
Its log2 fold change is -0.005.

Which log2 fold change [1] does the source give for CLPTM1L (UniProt G5E9Z2) here?
Its log2 fold change is 0.122.

And the log2 fold change [9]?
The log2 fold change was -0.466.

And the log2 fold change [4]?
Its log2 fold change is 0.055.

What about the log2 fold change [6] of the same target?
The log2 fold change was -0.035.

And the log2 fold change [7]?
The log2 fold change was -0.076.

With CSNK1A1 isoform 3 (UniProt P48729) as the target, how does the log2 fold change [2] read?
Its log2 fold change is -0.08.

What about the log2 fold change [5] of the same target?
Its log2 fold change is 0.227.

What about the log2 fold change [6] of the same target?
Its log2 fold change is -0.035.

And the log2 fold change [7]?
The log2 fold change was -0.089.

How did the log2 fold change [8] turn out when CEMIP2 (UniProt Q9UHN6) was run?
The log2 fold change was 0.043.

And the log2 fold change [2]?
Its log2 fold change is 0.592 (active).

What about the log2 fold change [3] of the same target?
The log2 fold change was 0.033.

What about the log2 fold change [9] of the same target?
The log2 fold change was 0.02.

And the log2 fold change [4]?
Its log2 fold change is -0.045.

And the log2 fold change [5]?
The log2 fold change was -0.1.

What about the log2 fold change [6] of the same target?
Its log2 fold change is -0.168.

And the log2 fold change [10]?
Its log2 fold change is -0.052.

And the log2 fold change [7]?
The log2 fold change was -0.012.

CS (UniProt F8VU34) was tested. Which log2 fold change [7] did it give?
The log2 fold change was -0.024.

CRLS1 (UniProt Q9UJA2) was tested. Which log2 fold change [1] did it give?
The log2 fold change was 0.337 (active).

What about the log2 fold change [2] of the same target?
Its log2 fold change is 0.064.

And the log2 fold change [3]?
Its log2 fold change is -0.014.

And the log2 fold change [4]?
Its log2 fold change is 0.033.

And the log2 fold change [5]?
Its log2 fold change is 0.117.

What about the log2 fold change [6] of the same target?
The log2 fold change was -0.074.

And the log2 fold change [10]?
Its log2 fold change is -0.108.

What does the source list for CCNL1 (UniProt Q9UK58)?
log2 fold change [6]: -0.317; log2 fold change [10]: 0.156

Which log2 fold change [2] does the source give for CFAP47 (UniProt Q6ZTR5) here?
Its log2 fold change is -0.159.

And the log2 fold change [9]?
Its log2 fold change is -0.041.

What about the log2 fold change [4] of the same target?
Its log2 fold change is -0.11.

And the log2 fold change [5]?
The log2 fold change was -0.106.

What about the log2 fold change [7] of the same target?
The log2 fold change was -0.035.

Which log2 fold change [1] does the source give for CD84 (UniProt Q9UIB8) here?
The log2 fold change was -0.181.

And the log2 fold change [9]?
Its log2 fold change is 0.096.

What about the log2 fold change [10] of the same target?
The log2 fold change was 0.006.

Which log2 fold change [8] does the source give for CCDC82 (UniProt Q8N4S0) here?
Its log2 fold change is -0.027.

What about the log2 fold change [2] of the same target?
The log2 fold change was -0.007.

What about the log2 fold change [3] of the same target?
Its log2 fold change is -0.103.

What about the log2 fold change [9] of the same target?
Its log2 fold change is 0.043.

And the log2 fold change [4]?
Its log2 fold change is 0.015.

And the log2 fold change [5]?
Its log2 fold change is 0.055.

And the log2 fold change [6]?
Its log2 fold change is -0.035.

And the log2 fold change [10]?
The log2 fold change was -0.074.

And the log2 fold change [7]?
The log2 fold change was 0.073.

With C5orf30 (UniProt Q96GV9) as the target, how does the log2 fold change [2] read?
The log2 fold change was -0.126.

And the log2 fold change [9]?
Its log2 fold change is -0.186.

And the log2 fold change [5]?
Its log2 fold change is 0.103.

CNN3 (UniProt Q15417) was tested. Which log2 fold change [1] did it give?
Its log2 fold change is 0.014.

And the log2 fold change [2]?
The log2 fold change was 0.064.

And the log2 fold change [9]?
Its log2 fold change is 0.015.

And the log2 fold change [4]?
Its log2 fold change is 0.034.

And the log2 fold change [5]?
Its log2 fold change is 0.07.

And the log2 fold change [6]?
The log2 fold change was -0.018.

And the log2 fold change [10]?
The log2 fold change was 0.073.

What about the log2 fold change [7] of the same target?
The log2 fold change was 0.047.

With CEBPZOS (UniProt A8MTT3) as the target, how does the log2 fold change [8] read?
Its log2 fold change is -0.015.

What about the log2 fold change [2] of the same target?
Its log2 fold change is 0.027.

And the log2 fold change [3]?
Its log2 fold change is -0.016.

And the log2 fold change [4]?
Its log2 fold change is 0.065.

And the log2 fold change [5]?
Its log2 fold change is 0.132.

And the log2 fold change [6]?
Its log2 fold change is -0.069.

And the log2 fold change [10]?
The log2 fold change was -0.029.

And the log2 fold change [7]?
Its log2 fold change is 0.059.

For CASP7 isoform 3 (UniProt P55210), which log2 fold change [9] is on record?
Its log2 fold change is 0.255.

And the log2 fold change [10]?
The log2 fold change was -0.005.

And the log2 fold change [7]?
The log2 fold change was -0.249.

Which results are given for CREB3L2 (UniProt Q70SY1)?
log2 fold change [8]: 0.085; log2 fold change [3]: -0.23; log2 fold change [9]: 0.706 (active); log2 fold change [4]: -0.036; log2 fold change [6]: 0.154; log2 fold change [10]: 0.436; log2 fold change [7]: 0.081

CFAP58 (UniProt Q5T655) was tested. Which log2 fold change [8] did it give?
Its log2 fold change is 0.185.

What about the log2 fold change [2] of the same target?
Its log2 fold change is 0.07.

What about the log2 fold change [5] of the same target?
The log2 fold change was -0.175.

And the log2 fold change [6]?
The log2 fold change was -0.219.

How did the log2 fold change [9] turn out when CA1 (UniProt E5RIF9) was run?
The log2 fold change was -0.413.

And the log2 fold change [4]?
Its log2 fold change is -0.383.

And the log2 fold change [7]?
Its log2 fold change is -0.004.

With CAV2 (UniProt P51636) as the target, how does the log2 fold change [1] read?
Its log2 fold change is -0.164.

What about the log2 fold change [2] of the same target?
The log2 fold change was -0.018.

And the log2 fold change [3]?
The log2 fold change was 0.078.

And the log2 fold change [5]?
The log2 fold change was 0.087.

What about the log2 fold change [6] of the same target?
The log2 fold change was 0.001.

And the log2 fold change [10]?
The log2 fold change was 0.137.

What about the log2 fold change [7] of the same target?
The log2 fold change was 0.175.

CLASP2 (UniProt O75122) was tested. Which log2 fold change [8] did it give?
The log2 fold change was -0.286.

What about the log2 fold change [2] of the same target?
The log2 fold change was -0.103.

And the log2 fold change [3]?
The log2 fold change was 0.065.

What about the log2 fold change [5] of the same target?
Its log2 fold change is -0.068.

What about the log2 fold change [6] of the same target?
The log2 fold change was -0.017.

What about the log2 fold change [10] of the same target?
The log2 fold change was 0.031.

What about the log2 fold change [7] of the same target?
The log2 fold change was 0.031.

Which log2 fold change [8] does the source give for CLCN5 isoform 2 (UniProt P51795) here?
Its log2 fold change is 0.052.

And the log2 fold change [3]?
Its log2 fold change is -0.016.

And the log2 fold change [4]?
Its log2 fold change is 0.029.

And the log2 fold change [10]?
The log2 fold change was 0.022.
